Compounds with a hit are over-represented: about 4.2% of the library has one in this group of screens.
AHR activator: activators of human aryl hydrocarbon receptor; P35869; AHR-responsive luciferase reporter cells, luminescence; activation, % at 5 µM; 2.5% of 320,000 active; AID 2796; in the data active = activation above about 47%;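 note: 0% = vehicle wells and 100% = reference agonist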
esBAF inh: inhibitors of esBAF chromatin remodeling in mouse ES cells | 2% of 350,000 active | Bmi1-luciferase knock-in reporter, 24 h; 100% = twice the neutral-well signal | AID 602393 | reporter increase, % at 12.5 µM; in the data active = activation above about 40%; inconclusive = no clear call, values can overlap the other calls;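 note: 0% = median of the plate's neutral control wells and 100% = double that signal; a rise in the Bmi1 reporter signal indicates esBAF inhibition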
Wnt bcat act: Wnt/beta-catenin pathway activation; activation, % at 9.35 µM; Wnt/beta-catenin reporter cell assay, activator, plate reader; AID 743398; 1.2% of 300,000 active; in the data active = activation above about 30%, passing the limit was not always enough; inconclusive = no clear call, values can overlap the other calls;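 note: 0% = neutral control wells and 100% = positive control wells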
MITF act: MITF TRPM1 promoter activation in melanoma cells. SK-MEL-5 TRPM1-promoter luciferase, 24 h; % of positive control, neutral wells = 0. activation, % at 12.5 µM. 0.75% of 300,000 active. AID 588334;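 active = mean activation of at least 80% with every replicate also reaching 80%; inconclusive = mean reaches 80% but some replicate falls short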;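 note: 0% = neutral control wells and 100% = parthenolide positive control wells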
GAA850 FXN act: activators of GAA850 frataxin (FXN) promoter | HEK293 lucGAA850 FXN promoter luciferase reporter, 24 h; percent of 10 µM SAHA response | activation, % at 6 µM | 0.56% of 360,000 active | AID 540364;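 active = activation above the average of all compounds screened plus 3 SD, cutoff fixed separately per campaign, cut at about 7.5% in these data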;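 note: 0% = DMSO wells and 100% = 10 µM SAHA wells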
AHR act cf: human AHR activation, confirmation; shares compounds with AHR activator; human cells, AHR-responsive luciferase reporter, luminescence; activation, % at 9 µM; 87% of 2,300 active; in the data active = activation above about 49%;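 note: HepG2 hepatoma cells carrying a DRE-driven firefly luciferase reporter; 0% = vehicle wells and 100% = reference agonist wells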
PXR counter: PXR activation, counter-screen for AHR activators; shares compounds with AHR activator; 88% of 2,300 active; activation, % at 11.6 µM; AID 434939; cell-based PXR reporter, luciferase luminescence; in the data active = activation above about 11%;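 note: human hepatoma DPX-2 cells expressing full-length human PXR; 0% = DMSO and 100% = reference agonist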
Target sequence (O75469 whole entry, looked up): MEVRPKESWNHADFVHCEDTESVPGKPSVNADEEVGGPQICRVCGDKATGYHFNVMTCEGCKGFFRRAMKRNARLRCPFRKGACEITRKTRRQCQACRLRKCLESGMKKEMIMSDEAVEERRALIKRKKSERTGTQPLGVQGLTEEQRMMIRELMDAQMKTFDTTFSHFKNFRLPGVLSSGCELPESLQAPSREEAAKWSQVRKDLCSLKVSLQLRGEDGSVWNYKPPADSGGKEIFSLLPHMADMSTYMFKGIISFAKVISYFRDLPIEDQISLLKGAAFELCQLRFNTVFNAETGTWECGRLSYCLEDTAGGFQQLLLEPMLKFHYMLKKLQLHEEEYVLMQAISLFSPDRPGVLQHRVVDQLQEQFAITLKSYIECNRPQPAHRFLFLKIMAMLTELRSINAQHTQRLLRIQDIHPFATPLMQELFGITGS
An asterisk follows results filed as active.

For Cn1cc(C(=O)Nc2ccc(Cl)cc2)c(C(F)(F)F)n1 the results were AHR activator 107.4*, esBAF inh -3.0, Wnt bcat act -7.0, MITF act -19.2, GAA850 FXN act 2.4, AHR act cf 100.8* and PXR counter 27.5*.
Cc1ccc(NC(=S)N2CCC(c3ccc(C)cc3)C2)cc1 (stereo unspecified) was read as AHR activator 2.8, esBAF inh -5.8, Wnt bcat act 18.8, MITF act 20.7 and GAA850 FXN act 5.5.
`CC(C)/C=N/Nc1nc(-c2ccc(Br)cc2)cs1` gave AHR activator 140.6*, Wnt bcat act -1.0, MITF act 52.3, GAA850 FXN act 2.2, AHR act cf 16.5 and PXR counter 18.1*.
C/C(=N\NC(=O)c1ccc(N2CCCC2=O)cc1)c1ccccc1 was read as AHR activator -0.5, esBAF inh 26.9, Wnt bcat act -0.6, MITF act 19.9 and GAA850 FXN act -0.6.
`CCCNC(=O)N(C)C[C@H]1Oc2cc(C#CC3CC3)ccc2S(=O)(=O)N([C@H](C)CO)C[C@H]1C` gave esBAF inh 0.2.
For COc1ccc(N=CC2=C(O)CC(c3ccccc3)CC2=O)c(OC)c1 (stereo unspecified) the results were AHR activator 116.4*, MITF act -25.0, GAA850 FXN act -2.0, AHR act cf 104.4* and PXR counter 20.5*.
`Cc1ccccc1-c1nsc(SCC(=O)NCc2ccc3c(c2)OCO3)n1` gave AHR activator 86.5*, Wnt bcat act 0.3, MITF act -8.1, GAA850 FXN act 0.8, AHR act cf 43.7 and PXR counter 30.4*.
`CC(C)c1ccc(NC(=O)c2cccc(NC3=NC4CS(=O)(=O)CC4S3)c2)cc1` (stereo unspecified) gave AHR activator 0.6, esBAF inh 0.2, Wnt bcat act 1.7 and GAA850 FXN act 1.9.
`O=C(Nc1cccc(Cl)c1)N1C[C@H]2[C@@H](c3ccccc31)[C@@H](CO)N2C(=O)C1CC1` gave esBAF inh -0.2.
For Cc1ccc(S(=O)(=O)N(C)C[C@@H]2OCCCC[C@@H](C)Oc3ccc(NS(=O)(=O)c4c(C)noc4C)cc3C(=O)N([C@@H](C)CO)C[C@H]2C)cc1 the results were esBAF inh 0.7.
O=C(CSc1nc2cc(Cl)ccc2s1)NCc1ccc2c(c1)OCO2 was read as AHR activator 108.4*, Wnt bcat act -2.5, MITF act 15.8, GAA850 FXN act 2.6, AHR act cf 81.8* and PXR counter 33.6*.
Screening Cc1ccc2c(c1)c1nc3ccccc3nc1n2C returned AHR activator 88.3*, esBAF inh 39.1, Wnt bcat act 4.6, GAA850 FXN act 6.7 and AHR act cf 117.0*.
CN(CC1CCOCC1)C(=O)c1ccc2nc(Cc3cccc(Cl)c3)oc2c1 was read as AHR activator 0.7, Wnt bcat act 2.5, MITF act -6.5 and GAA850 FXN act 0.9.
O=C(c1cc2cc(Br)ccc2o1)N1CCOCC1 was read as AHR activator -3.0, Wnt bcat act -0.3, MITF act 39.4 and GAA850 FXN act 4.0.
For C[C@H](CO)N1C[C@H](C)[C@@H](CN(C)C(=O)Nc2ccccc2)Oc2ccc(NC(=O)NC3CCCCC3)cc2CC1=O the results were esBAF inh 1.9.
For O=C(C[C@H]1CC[C@@H]2[C@H](COC[C@H](O)CN2Cc2cc(F)ccc2F)O1)N[C@@H]1CCN(Cc2ccccc2)C1 the results were esBAF inh 0.2.
Screening CCc1noc(N)c1C(=O)Nc1ccc(F)c(Cl)c1 returned AHR activator 80.4*, esBAF inh -1.2, MITF act 11.0, GAA850 FXN act 2.1, AHR act cf 109.0* and PXR counter 12.3*.
Screening CCOc1ccc2c(c1)sc(=NC(=O)C1CC1)n2C returned AHR activator 92.3*, esBAF inh 59.9*, Wnt bcat act -1.3, MITF act 5.9, GAA850 FXN act 5.1, AHR act cf 70.8* and PXR counter 36.8*.

Compound activity from PubChem.
